This is part of a sample that, as a whole, favours compounds with a hit. Of some 79,000 tested, about 15% had one in any assay. Unmarked numbers belong to inactive results. Calls of active or inactive are those of the source. Rule as the data show it: active = growth inhibition above about 70%; inactive = the rest.
Key:
[1] = NCI Yeast Anticancer Drug Screen. Data for the rad50 strain (AID 155);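 also: 0% = growth of vehicle-only cultures of the same strain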; settings: S. cerevisiae rad50 strain growth inhibition; at 50.0 µM; active compounds read high
Procedure, shortened: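 Inhibition values express reduced yeast growth in compound-treated cultures relative to vehicle-treated controls.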

[2] = NCI Yeast Anticancer Drug Screen. Data for the mec2-1 strain (AID 157); settings: S. cerevisiae mec2-1 strain, at 50.0 µM, active compounds read high
Procedure, shortened: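 Readout is yeast growth inhibition, normalised to vehicle-treated controls, in the mec2-1 strain exposed to compound.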

[3] = NCI Yeast Anticancer Drug Screen. Data for the sgs1 mgt1 strain (AID 161);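 also: 0% = growth of cultures given vehicle only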; settings: S. cerevisiae sgs1 mgt1 strain, at 50.0 µM, active compounds read high
Procedure, shortened: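 Growth of a repair-deficient yeast mutant was monitored after compound treatment and expressed as inhibition relative to vehicle-treated cultures.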

[4] = NCI Yeast Anticancer Drug Screen. Data for the cln2 rad14 strain (AID 165);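 also: 0% = growth equal to vehicle treated cultures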; settings: S. cerevisiae cln2 rad14 strain, at 50.0 µM, active compounds read high
Procedure, shortened: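 Relative to vehicle controls, growth inhibition of compound-treated cln2 rad14 yeast was recorded.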

[5] = NCI Yeast Anticancer Drug Screen. Data for the bub3 strain (AID 167); settings: S. cerevisiae bub3 mutant strain, at 50.0 µM, active compounds read high
Procedure, shortened: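 Steps: expose the mutant yeast strain to compound; grow alongside vehicle-treated cultures; measure growth; express inhibition against the vehicle cultures.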

[6] = NCI Yeast Anticancer Drug Screen. Data for the mlh1 rad18 strain (AID 175); settings: S. cerevisiae mlh1 rad18 strain growth inhibition; at 50.0 µM; active compounds read high
Procedure, shortened: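 Test agents were incubated with a yeast strain of defined genotype (DNA damage repair defect). Inhibition of growth was derived by comparison with vehicle-exposed cultures.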

## CC1(C)OC2C(COC(=O)c3ccc([N+](=O)[O-])cc3)OC(NC(=O)N(CCCl)N=O)C2O1 (stereo not given)
[1]
  growth inhibition: -34.4%
[2]
  growth inhibition: -21.2%
[3]
  growth inhibition: -20.9%
[4]
  growth inhibition: -11.2%
[5]
  growth inhibition: -36.5%
[6]
  growth inhibition: 81.5% (active)

## COc1ccc(-c2cc(-c3ccccc3)c(-c3ccccc3)nn2)cc1CN1CCOCC1
[1]
  growth inhibition: 2.65%
[2]
  growth inhibition: -29.2%
[3]
  growth inhibition: -17.1%
[4]
  growth inhibition: 10.7%
[5]
  growth inhibition: -5.05%
[6]
  growth inhibition: -7.85%

## O=C1c2cc(F)ccc2-c2c(F)cc(F)cc21
[1]
  growth inhibition: 19.9%
[2]
  growth inhibition: -6.4%
[3]
  growth inhibition: -2.1%
[4]
  growth inhibition: 40.5%
[5]
  growth inhibition: -3.85%
[6]
  growth inhibition: -8.8%

## [O-][n+]1c2ccccc2[n+]([O-])c2cc(O)ccc21
[1]
  growth inhibition: 20.4%
[2]
  growth inhibition: -4.05%
[3]
  growth inhibition: 12.7%
[4]
  growth inhibition: -1.3%
[5]
  growth inhibition: 17.1%
[6]
  growth inhibition: 50.8%

## O=C1OC2(CC1n1cnc3ccccc3c1=O)C(=O)Nc1ccccc12 (stereo not given)
[1]
  growth inhibition: 4.3%
[2]
  growth inhibition: -21.2%
[3]
  growth inhibition: 8.5%
[4]
  growth inhibition: 8.3%
[5]
  growth inhibition: -1.15%
[6]
  growth inhibition: 11.2%

## CCCCN1C(=O)C(CC(=O)OCC)SC1=S (stereo not given)
[1]
  growth inhibition: -8.35%
[2]
  growth inhibition: -28.7%
[3]
  growth inhibition: -19.9%
[4]
  growth inhibition: -7.8%
[5]
  growth inhibition: -18.2%
[6]
  growth inhibition: -14.3%

## COc1cccc(NC(=S)/C(=C(/[O-])c2ccc([N+](=O)[O-])cc2)[n+]2cccc3ccccc32)c1
[1]
  growth inhibition: 26.1%
[2]
  growth inhibition: 19.2%
[3]
  growth inhibition: 22.1%
[4]
  growth inhibition: 33.2%
[5]
  growth inhibition: 28.2%
[6]
  growth inhibition: 10.5%

## CC(=NCCN=C(C)c1ccccc1O)c1ccccc1O.[Cu]
[1]
  growth inhibition: -17.9%
[2]
  growth inhibition: -8.05%
[3]
  growth inhibition: 2.25%
[4]
  growth inhibition: -23.6%
[5]
  growth inhibition: -6.15%
[6]
  growth inhibition: -8.55%

## O=C(c1ccccc1)C12CCCC(CC1)C2 (stereo not given)
[1]
  growth inhibition: 0.15%
[2]
  growth inhibition: -19.9%
[3]
  growth inhibition: -2.2%
[4]
  growth inhibition: -37.5%
[5]
  growth inhibition: -9.6%
[6]
  growth inhibition: 0.65%

## Cc1ccc(NC(=O)CNc2ccc3c(c2)Cc2ccccc2-3)cc1
[1]
  growth inhibition: -1.05%
[2]
  growth inhibition: 14.6%
[3]
  growth inhibition: 24.9%
[4]
  growth inhibition: -37.5%
[5]
  growth inhibition: 34.5%
[6]
  growth inhibition: 27.2%

## CCc1cc(O)cc(C)c1Cl
[1]
  growth inhibition: 55.1%
[2]
  growth inhibition: 29.6%
[3]
  growth inhibition: 46.1%
[4]
  growth inhibition: 46.4%
[5]
  growth inhibition: 44.3%
[6]
  growth inhibition: 26.1%

## CCCCCCCCCCCC(=O)N(CCCCCCCCCCC(=O)O)CC(O)C(O)C(OC1OC(CO)C(O)C(O)C1O)C(O)CO (stereo not given)
[1]
  growth inhibition: 65.3%
[2]
  growth inhibition: 12.8%
[3]
  growth inhibition: 85.8% (active)
[4]
  growth inhibition: 32.2%
[5]
  growth inhibition: 86.3% (active)
[6]
  growth inhibition: 20.3%

## O=c1[nH]c2ccc(Cl)cc2[nH]c1=O
[1]
  growth inhibition: -7.05%
[2]
  growth inhibition: 5%
[3]
  growth inhibition: -10.5%
[4]
  growth inhibition: 0.3%
[5]
  growth inhibition: -1.45%
[6]
  growth inhibition: 0.9%

## Cc1cc(Cl)c(Cl)cc1Cl
[1]
  growth inhibition: 13%
[2]
  growth inhibition: 5.7%
[3]
  growth inhibition: -6.5%
[4]
  growth inhibition: -4%
[5]
  growth inhibition: -6.35%
[6]
  growth inhibition: 2.3%

## CCOC(=O)NC(S(=O)(=O)O)S(=O)(=O)O
[1]
  growth inhibition: 0.6%
[2]
  growth inhibition: 9.8%
[3]
  growth inhibition: -25.1%
[4]
  growth inhibition: -9.8%
[5]
  growth inhibition: 16.1%
[6]
  growth inhibition: 18.5%

## Nc1ccn[nH]1
[1]
  growth inhibition: 5.1%
[2]
  growth inhibition: -0.05%
[3]
  growth inhibition: 0.8%
[4]
  growth inhibition: -2.25%
[5]
  growth inhibition: 18.1%
[6]
  growth inhibition: 1.35%

## O=[N+]([O-])c1ccc(C=C2C=c3ccccc3=C2)cc1
[1]
  growth inhibition: 5.8%
[2]
  growth inhibition: 1.1%
[3]
  growth inhibition: -14.4%
[4]
  growth inhibition: -28.9%
[5]
  growth inhibition: 5.3%
[6]
  growth inhibition: 7.3%

## O=C1NN(c2ccccc2)CCO1
[1]
  growth inhibition: -2.45%
[2]
  growth inhibition: -3.2%
[3]
  growth inhibition: -5.25%
[4]
  growth inhibition: -18.6%
[5]
  growth inhibition: 0.1%
[6]
  growth inhibition: 2.15%

## NCCNC(=O)Cc1cccc2ccccc12
[1]
  growth inhibition: -21.1%
[2]
  growth inhibition: -48%
[3]
  growth inhibition: -5.15%
[4]
  growth inhibition: 3.6%
[5]
  growth inhibition: -36.5%
[6]
  growth inhibition: -3.05%

## O=C1NCC2(CCN(CC3COc4ccccc4O3)CC2)N1c1ccccc1 (stereo not given)
[1]
  growth inhibition: -23.3%
[2]
  growth inhibition: -18.2%
[3]
  growth inhibition: -21%
[4]
  growth inhibition: -2.95%
[5]
  growth inhibition: -3.2%
[6]
  growth inhibition: -34.5%

## OC12C=CC(CCCC1)O2 (stereo not given)
[1]
  growth inhibition: 0.35%
[2]
  growth inhibition: -6.65%
[3]
  growth inhibition: -7.4%
[4]
  growth inhibition: 3.2%
[5]
  growth inhibition: 10.3%
[6]
  growth inhibition: 4.9%

## CC1=CC(=O)c2ccc(F)cc2C1=O
[1]
  growth inhibition: -11.8%
[2]
  growth inhibition: -3.85%
[3]
  growth inhibition: 15%
[4]
  growth inhibition: -2.9%
[5]
  growth inhibition: -7.95%
[6]
  growth inhibition: 13.8%

## O=C1CNS(=O)(=O)N1
[1]
  growth inhibition: -18.9%
[2]
  growth inhibition: 8.45%
[3]
  growth inhibition: -16.5%
[4]
  growth inhibition: 10.2%
[5]
  growth inhibition: -16.4%
[6]
  growth inhibition: -7.85%

## Cc1cc(SCC(=O)c2ccccc2)nc2ccccc12
[1]
  growth inhibition: -6.75%
[2]
  growth inhibition: -24.1%
[3]
  growth inhibition: -8.85%
[4]
  growth inhibition: -2.25%
[5]
  growth inhibition: -53.1%
[6]
  growth inhibition: -2.7%

## O=C(c1ccc(Cl)cc1)N(C(=S)N1CCN(c2ccccc2)CC1)c1ccccc1
[1]
  growth inhibition: -11.5%
[2]
  growth inhibition: -25.9%
[3]
  growth inhibition: -12.1%
[4]
  growth inhibition: -6.3%
[5]
  growth inhibition: -13.8%
[6]
  growth inhibition: -15.1%

## COc1ccc2nccc(NCCCN3CCN(CCCNc4ccnc5ccc(OC)cc45)CC3)c2c1
[1]
  growth inhibition: 15.8%
[2]
  growth inhibition: 1%
[3]
  growth inhibition: 32.8%
[4]
  growth inhibition: -6.2%
[5]
  growth inhibition: 48.5%
[6]
  growth inhibition: -26.9%

## O=C(NN=C1c2ccccc2-c2ccccc21)C(F)(F)F
[1]
  growth inhibition: 87% (active)
[2]
  growth inhibition: 2.05%
[3]
  growth inhibition: 4.65%
[4]
  growth inhibition: 31.2%
[5]
  growth inhibition: 6%
[6]
  growth inhibition: 21.9%

## COC1=CC(=C(c2ccc(O)c(OC)c2)c2ccc(O)c(OC)c2)C=CC1=O
[1]
  growth inhibition: -2.75%
[2]
  growth inhibition: -6.95%
[3]
  growth inhibition: -2.55%
[4]
  growth inhibition: 4.4%
[5]
  growth inhibition: -22.4%
[6]
  growth inhibition: -31.9%

## C/C(=N\NC(N)=O)c1cc2cc([N+](=O)[O-])ccc2oc1=O
[1]
  growth inhibition: -2.2%
[2]
  growth inhibition: 23.6%
[3]
  growth inhibition: 16.1%
[4]
  growth inhibition: -7.85%
[5]
  growth inhibition: -12.6%
[6]
  growth inhibition: 8.5%

## O=[N+]([O-])c1ccc(N/N=C\C2C=CCCC2)c([N+](=O)[O-])c1 (stereo not given)
[1]
  growth inhibition: -13.2%
[2]
  growth inhibition: -0.1%
[3]
  growth inhibition: -5.65%
[4]
  growth inhibition: -31.8%
[5]
  growth inhibition: -1.05%
[6]
  growth inhibition: -19.9%

## N#CC(CN1CCCCC1)c1ccccc1 (stereo not given)
[1]
  growth inhibition: 5.4%
[2]
  growth inhibition: 1.55%
[3]
  growth inhibition: 5.2%
[4]
  growth inhibition: -41.4%
[5]
  growth inhibition: -8.75%
[6]
  growth inhibition: 0.8%

## CC(C)C[N+](=O)[O-]
[1]
  growth inhibition: -23.4%
[2]
  growth inhibition: -21.1%
[3]
  growth inhibition: -4.05%
[4]
  growth inhibition: -12.7%
[5]
  growth inhibition: -1.25%
[6]
  growth inhibition: 11.3%

## N/N=C1\CC(=O)NC(=O)N1
[1]
  growth inhibition: -2.15%
[2]
  growth inhibition: -11.1%
[3]
  growth inhibition: 1.9%
[4]
  growth inhibition: 1.8%
[5]
  growth inhibition: 3.05%
[6]
  growth inhibition: 0.05%

## N#CCC(=O)N/N=C\C(O)C(O)C(O)C(O)CO (stereo not given)
[1]
  growth inhibition: 0.1%
[2]
  growth inhibition: 2.6%
[3]
  growth inhibition: -10.8%
[4]
  growth inhibition: -1.45%
[5]
  growth inhibition: 4.5%
[6]
  growth inhibition: 11.1%

## C/C(=C\c1ccc(F)cc1)C(=O)O
[1]
  growth inhibition: 20.2%
[2]
  growth inhibition: -0.95%
[3]
  growth inhibition: 0%
[4]
  growth inhibition: 11.2%
[5]
  growth inhibition: 14.9%
[6]
  growth inhibition: 13.8%

## Nc1cc2c(cn1)[nH]c1ccccc12
[1]
  growth inhibition: 2.9%
[2]
  growth inhibition: -14.8%
[3]
  growth inhibition: -13.8%
[4]
  growth inhibition: -16.4%
[5]
  growth inhibition: 5.6%
[6]
  growth inhibition: -2.35%

## CCN(CC)CCC(=O)c1ccc(OC)cc1
[1]
  growth inhibition: 7.95%
[2]
  growth inhibition: 16.3%
[3]
  growth inhibition: 2.45%
[4]
  growth inhibition: 23.4%
[5]
  growth inhibition: 7.55%
[6]
  growth inhibition: 8.15%

## CC(=O)OC1C[C@@](C)(O)[C@@]23O[C@@H]2[C@@H]2O[C@]2(C)C3C2OC(=O)C(C)[C@H]12 (stereo not given in full)
[1]
  growth inhibition: -0.25%
[2]
  growth inhibition: -20.9%
[3]
  growth inhibition: -6.85%
[4]
  growth inhibition: 7.55%
[5]
  growth inhibition: -6.3%
[6]
  growth inhibition: -9.6%

## C=CCSc1nc2ccc(N3C(=O)CCC3=O)cc2s1
[1]
  growth inhibition: 15.4%
[2]
  growth inhibition: -11.7%
[3]
  growth inhibition: -10.6%
[4]
  growth inhibition: 10.2%
[5]
  growth inhibition: 6.05%
[6]
  growth inhibition: 4%

## Cc1nc2c(ncn2C2OC(CO)C(O)C2O)c(=O)[nH]1 (stereo not given)
[1]
  growth inhibition: -2.7%
[2]
  growth inhibition: 11.2%
[3]
  growth inhibition: -2.7%
[4]
  growth inhibition: -3.7%
[5]
  growth inhibition: 0.85%
[6]
  growth inhibition: -18.4%

Reference: PubChem BioAssay (NCI)
